The panel holds about 83,000 compounds, 20% with a hit somewhere; the sample as a whole holds those more often.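 96-well plates, one dose, 48 hours. Percent growth reported; active if below 10.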 Values without a mark were called inactive. The source made the active and inactive calls.
Legend:
Test in all cases: NCI-60 one-dose screen, 48 h (100 = growth as untreated, 0 = no growth, -100 = all killed)
Conditions in all cases: 10 µM unless noted
[1] = system: DU-145 prostate
[2] = system: K-562 leukemia
[3] = system: MALME-3M melanoma
[4] = system: MDA-MB-231 breast
[5] = system: RXF 393 renal
[6] = system: SF-268 CNS
[7] = system: SF-539 CNS
[8] = system: UACC-257 melanoma
[9] = system: M14 melanoma
[10] = system: HCT-15 colon
[11] = system: HT29 colon
[12] = system: SNB-75 CNS
[13] = system: SNB-19 CNS
[14] = system: U251 CNS
[15] = system: PC-3 prostate
[16] = system: SK-MEL-5 melanoma
[17] = system: UACC-62 melanoma
[18] = system: LOX IMVI melanoma
[19] = system: SK-MEL-28 melanoma

Compound	growth [1]	growth [2]	growth [3]	growth [4]	growth [5]	growth [6]	growth [7]	growth [8]	growth [9]	growth [10]	growth [11]	growth [12]	growth [13]	growth [14]	growth [15]	growth [16]	growth [17]	growth [18]	growth [19]
COc1ccc(Sc2[nH]c(C=O)c3ccccc23)cc1	74.6%	-0.59% (active)	91.8%	49.3%	6.64% (active)	78%	64.9%	91.4%	76.6%	63.1%	19.4%	6.71% (active)	77.6%	76.6%	45%	70.1%	46.7%	70.3%	81.9%
O=C1C(Cl)=C(N/N=c2/[nH][nH]/c(=N/NC3=C(Cl)C(=O)c4ccccc4C3=O)c3ccccc23)C(=O)c2ccccc21	108%	9.7% (active)	84.8%	42.8%	73.7%	41.7%	47.3%	97.7%	92.8%	83.9%	102%	63.6%	61.9%	2.88% (active)	55.5%	62.6%	25.7%	69.8%	104%
C#CC[C@@H]1C[C@]2(C)[C@H]3CC[C@@H]4[C@H]5C(C(=C)C)CC[C@]5(C(=O)NCCCCCCCCN)CC[C@@]4(C)[C@]3(C)CC[C@H]2C(C)(C)[C@H]1OC(C)=O (stereo not given in full)	75.3%	-41.8% (active)	111%	67.9%	71.5%	91.2%	88.3%	119%	102%	67.5%	30.5%	80.3%	92.1%	71.1%	55.3%	98%	108%	55%	113%
Cn1nc(C(F)(F)F)cc1-c1cc(Cl)c(OCc2ccc(Cl)cc2)c(-c2ccc(Cl)c(C(F)(F)F)c2)c1O	11.5%	8.16% (active)	-26.5% (active)	-21.8% (active)	-17.6% (active)	2.82% (active)	-12.5% (active)	1.55% (active)	-13.5% (active)	6.63% (active)	5.38% (active)	-8.74% (active)	17.4%	8.94% (active)	7.86% (active)	-53.3% (active)	4.43% (active)	12.4%	13.7%
COC1CC(N)C2OC(c3ccccc3)OCC2O1 (stereo not given)	115%	93.9%	106%	98.3%	115%	108%	101%	95.4%	107%	97.1%	103%	71.4%	103%	99.8%	105%	105%	101%	98.8%	105%
COc1cccc(NC(=O)c2c(-c3ccccc3)c(-c3ccccc3)n[nH]c2=O)c1	106%	81.9%	101%	102%	103%	105%	101%	97.9%	103%	97.6%	101%	77.9%	93.4%	101%	94.6%	99.4%	92.9%	96.3%	102%
Oc1c(-c2cc(C(F)(F)F)[nH]n2)cc(Cl)c(OCc2ccc(Cl)cc2)c1-c1ccc(Cl)c(C(F)(F)F)c1	10.2%	5.9% (active)	-30.5% (active)	-5.89% (active)	-24.7% (active)	-5.51% (active)	-11.6% (active)	-2.82% (active)	-21% (active)	-11.5% (active)	6.96% (active)	-17.6% (active)	18.6%	8.65% (active)	4.7% (active)	-60.2% (active)	-17.3% (active)	1.76% (active)	-19.9% (active)
O=C(Nc1ccc(OS(=O)(=O)c2ccc(F)cc2)cc1)C12CC3CC(CC(C3)C1)C2	87.1%	27.5%	99.7%	59.2%	58.6%	78.4%	61%	65.3%	58.8%	42.3%	7.52% (active)	101%	77.9%	84%	38%	28.3%	68%	61.6%	79.7%
O=[N+]([O-])c1cccc(N=C(Nc2cccc([N+](=O)[O-])c2)c2ccccc2)c1	98.2%	45%	79.7%	83.9%	82%	96.6%	87.1%	92.4%	85.7%	68.3%	47.5%	84.2%	92.4%	82.6%	51.6%	70.5%	70%	97%	96.3%
CCCCCCCCCCCCCC[N+](C)(C)CCCCCCCCCCCCCC	97.9%	30.5%	50.1%	78.9%	2.29% (active)	70.8%	77.2%	82.5%	75.4%	75.1%	30.5%	62.9%	70.4%	44.7%	12.6%	69.4%	42.6%	51.8%	89.3%
COc1ccc(-c2n[nH]nc2-c2cc(OC)c3c(c2)OCO3)cc1	-4.79% (active)	-11% (active)	34%	-25.9% (active)	19.1%	16.7%	-39.7% (active)	68%	8.15% (active)	6.08% (active)	-9.19% (active)	25.4%	48.7%	1.06% (active)	-7.05% (active)	-1.56% (active)	28%	-4.34% (active)	46.3%
CC1=C(C(=O)Nc2ccc(F)cc2)C(c2ccc(Cl)cc2)C2=C(CC(C)(C)CC2=O)N1 (stereo not given)	105%	74%	160%	82%	96.4%	86.3%	94%	95.3%	98.5%	84.6%	98%	66%	86%	81.6%	61.7%	75.9%	77.4%	87.8%	82.6%
CCN(CC)CCC(CNc1ccnc2cc(Cl)ccc12)c1ccc(O)cc1 (stereo not given)	91.4%	10.6%	93.5%	74.1%	52.5%	69.5%	88.4%	93.4%	6.04% (active)	109%	29.5%	85.7%	103%	81.3%	61.1%	91.9%	103%	50.4%	107%
CC1=NC(c2ccc(Cl)cc2)C2=C(N1)/C(=C/c1ccc(Cl)cc1)CCC2 (stereo not given)	105%	76.6%	96.4%	107%	90.8%	99.3%	103%	93.7%	65.3%	79.8%	54.4%	86.6%	102%	66%	89.1%	84.9%	83.3%	36.8%	93.9%
C/C(=N\OC(=O)Nc1ccccc1)c1ccccc1	97.1%	96.6%	107%	107%	87.2%	104%	105%	102%	103%	96.8%	105%	87.7%	103%	89.7%	99.4%	95.6%	94.2%	110%	101%

Reference: PubChem BioAssay (NCI)
